Bioassay records as filed in PubChem.
A selection: hits, their analogues and other compounds. The true share with any hit is near 2.3%.
CHRM1 PAM – human M1 muscarinic receptor positive allosteric modulators, primary screen, CHO-K1 cells, Fluo-8 calcium fluorescence, 1536-well. Muscarinic acetylcholine receptor M1 (Homo sapiens), P11229. CHO-K1 hM1, ACh EC20; 0% = ACh EC20, 100% = maximal ACh. activation, % at 3 µM. 360,000 compounds, 0.088% hits. AID 588819, 2011; in the data active = activation above about 19%, passing the limit was not always enough
Target sequence (P11229 whole entry, looked up): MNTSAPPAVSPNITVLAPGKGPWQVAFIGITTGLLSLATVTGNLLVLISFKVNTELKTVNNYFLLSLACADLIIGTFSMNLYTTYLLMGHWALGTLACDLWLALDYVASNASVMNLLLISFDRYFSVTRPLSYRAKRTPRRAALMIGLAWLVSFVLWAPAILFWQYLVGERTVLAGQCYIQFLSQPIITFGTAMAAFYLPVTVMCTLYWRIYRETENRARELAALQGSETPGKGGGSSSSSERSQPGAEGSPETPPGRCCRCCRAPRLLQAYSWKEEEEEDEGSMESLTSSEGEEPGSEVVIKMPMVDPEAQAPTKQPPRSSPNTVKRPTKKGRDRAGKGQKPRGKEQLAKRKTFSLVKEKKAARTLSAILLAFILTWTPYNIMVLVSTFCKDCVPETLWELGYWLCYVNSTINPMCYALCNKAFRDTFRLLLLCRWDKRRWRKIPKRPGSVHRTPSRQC
CHO-K1 Ca antag – nonselective inhibitor or artifact in parental CHO-K1 cells; 360,000 compounds, 0.6% hits; ATP-induced calcium, Fluo-8 fluorescence; inhibition, % at 3 µM;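 active = inhibition above a per-plate cutoff, the plate's mean sample inhibition plus 3 SD, cut at about 24% in these data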;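 note: 0% = DMSO plus EC80 ATP and 100% = DMSO alone without ATP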
M1 ag – human M1 muscarinic receptor agonists, primary screen, Fluo-8 calcium fluorescence, CHO-K1 cells, HTS | 360,000 compounds, 0.33% hits | AID 588814, 2011 | activation, % at 3 µM | CHO-K1 hM1, agonist mode; 0% DMSO, 100% acetylcholine EC100 | Muscarinic acetylcholine receptor M1 (Homo sapiens), P11229;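 active = activation above the run's mean compound activation plus 3 SD, cut at about 16% in these data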;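 note: peak over basal fluorescence ratio within a 140 s kinetic read after compound addition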
CHO-K1 Ca PAM – nonselective calcium activators in parental CHO-K1 cells, primary screen, counter-screen for M1 PAM project, cell-based, Fluo-8 calcium fluorescence, full deck, 1536-well; ATP EC20; 0% at ATP EC20, 100% at ATP max; activation, % at 3 µM; 360,000 compounds, 0.02% hits; AID 602247, 2012;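 active = activation above the run cutoff, the mean activation of all test compounds plus 3 SD, cut at about 40% in these data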;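 note: peak over basal fluorescence ratio in a 140 s read after ATP addition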
M1 ag parental – counter-screen for M1 agonists: effect in parental CHO-K1 cells. Fluo-8 calcium fluorescence; scaled to maximal ATP response, vehicle zero. activation, % at 3 µM. 360,000 compounds, 0.48% hits; in the data active = activation above about 15%;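 note: untransfected CHO-K1 host cells lacking M1 receptor as counterscreen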
M1 antag – human M1 muscarinic receptor antagonists, primary screen, CHO-K1 cells, Fluo-8 calcium fluorescence, 1536-well; CHO-K1 hM1, ACh EC80 antagonist; inhibition, % at 3 µM; 360,000 compounds, 1.3% hits;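 active = percent inhibition above its own plate's cutoff, namely the mean of that plate's compound wells plus 3 SD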;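 note: peak over basal fluorescence ratio during 140 s after agonist addition; 0% = ACh EC80 plus DMSO and 100% = DMSO alone without agonist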
Starred values were filed as active, the others as inactive; ! = not active in a repeat.

SMILES	CHRM1 PAM	CHO-K1 Ca antag	M1 ag	CHO-K1 Ca PAM	M1 ag parental	M1 antag
Cc1ccc(C(=O)OCC(=O)Nc2cccc(S(=O)(=O)N3CCCCC3)c2)s1	-8	3	0	1	7	0
CCN(CC)CCCCN1c2ccccc2Sc2ccccc21	-27	-3	-7	-7	13	101*
CC(O)(C#CCN1CCCC1)c1ccccc1 (stereo not drawn)	-21	-10	-9	20	8	41*
O=C(NCCCSc1ccccc1)c1cc(Br)ccc1O	-12	16	2	-2	11	31*
CCn1c(SCC(=O)N(C)CC(=O)Nc2ccc(OC)cc2)nnc1-c1ccco1	2	4	-5	13	1	2
Cc1cc(C(=O)CN2C(=O)NC(CC(C)C)C2=O)c(C)n1C1CC1 (stereo not drawn)	2	7	-1	-6	1	-4
CC(=O)c1cccc(NS(=O)(=O)c2ccc(NC(=O)N3CCCCC3)cc2)c1	-12	22	-1	-10	6	36*
COc1ccc(C(CC(=O)Nc2nccs2)n2cccc2)cc1 (stereo not drawn)	9	8	2	-9	1	-6
CCn1c(NC(C)=O)c(-c2ccccc2Cl)c(=O)c2ccccc21	4	-8	-3	9	0	-8
CCCc1cc(Nc2ccccc2OCC)n2ncnc2n1	8	28*	-6	-7	0	1
COc1ccccc1Cn1[nH]nnc1=S	-1	0	5	8	13	6
Cc1c(C(=O)NCc2ccc3c(c2)OCO3)oc2ccc(S(=O)(=O)N3CCCC3)cc12	-7	3	-2	10	5	18
CCOC(=O)N1CCN(C(=O)CSCc2ccc(C)cc2)CC1	-1	26*	0	-8	0	18
Cc1ccccc1OCC(=O)NNC(=S)NC(=O)c1ccco1	7	-2	18*	-6	0	-2
N=c1c2ccccc2nc2n1CCCCC2	-18	34*	-9	-10	0	3
Cc1ccc(N(C)S(=O)(=O)c2cccc(C(=O)OCC(=O)N(C)Cc3ccccc3)c2)cc1	-9	-4	-1	12	7	7
Cc1ccc(C2C(C#N)=C(N)SC(N)=C2C#N)c(C)c1	-3	16	20*	-4	12	12
C=CCN1C=CC(=CC=C(C#N)C#N)C=C1	-8	27*	9	-30	12	25
CCOc1ccc(NS(=O)(=O)c2ccc(C(=O)N3CCCCC3)cc2)cc1	-12	6	23*	-19	19*	15
Cc1ccc(NS(=O)(=O)c2ccc(C(=O)N3CCCC(C(F)(F)F)C3)cc2)cc1 (stereo not drawn)	-6	9	45*	-10	39*	17
CN1C(=O)/C(=C\c2ccc(N(C)C)cc2)OC1=S	-22	27*	53*	-18	30*	39*
CCCN1CCN(CCCNC(=O)c2cc3c(=O)oc4ccc(C)cc4c3s2)CC1	-6	2	21*	-17	0	-1
Cc1c(-c2ccc(OCc3ccccc3)cc2)nc2ccccc2c1C(=O)O	11	-7	-1	3	2	-13
Cc1cccc(S(=O)(=O)NC(=O)C2(C)CCN2C(=O)c2ccc(C3CCCCC3)cc2)c1 (stereo not drawn)	10	4	0	2	0	-10
CCOC(Cn1ccc(=O)[nH]c1=O)OCC	11	-16	-3	18	7	-21
SMILES	CHRM1 PAM	CHO-K1 Ca antag	M1 ag	CHO-K1 Ca PAM	M1 ag parental	M1 antag
Cc1ccc(Nc2nc3nonc3[nH]c2=O)cc1Cl	-16	30*	1	-13	0	13
COc1cc(C(=O)NCc2cccnc2)ccc1OCC(=O)Nc1cccc(C(F)(F)F)c1	-6	8	1	-15	17*	7
Cc1cc(C)c(N=C2SCC(=O)N2Cc2ccco2)c(C)c1	5	-9	2	22	3	-7
CCN=C1SC(CC(=O)Nc2ccccc2)C(=O)N1CC (stereo not drawn)	-16	-5	2	14	8	29*!
CC1CN(C(=O)CCc2cc(C(C)(C)C)c(O)c(C(C)(C)C)c2)CC(C)O1 (stereo not drawn)	-6	27*	-2	-6	3	18
CC(=O)c1c(C)[nH]c(C(=O)OCC(=O)Nc2cccc(S(=O)(=O)N(C)C)c2)c1C	9	-7	-4	1	0	-11
O=C(CN1CCN(c2ccccc2O)CC1)NC(c1ccccc1)c1ccccc1	6	-3	-6	10	0	-3
O=C(c1cccs1)N1CCN(C2CCN(Cc3ccccc3)CC2)CC1	-20	-2	-6	16	1	39*
CCOc1ccc(NS(=O)(=O)c2ccc(NC(=S)NC(=O)CC(C)C)cc2)cc1	9	8	17*	19	11	21
COc1ccc(CNC(=O)C(c2ccc(C)cc2)N(Cc2cccs2)C(=O)c2ccc3c(c2)OCCO3)cc1 (stereo not drawn)	-12	5	3	-5	7	18
CCOc1ccc(C(CC(=O)O)NC(=O)C(CC)c2ccccc2)cc1 (stereo not drawn)	8	-3	-4	-12	0	-12
COc1ccc2oc(C(=O)OCC(=O)N3CCN(S(=O)(=O)c4ccc(C)cc4)CC3)c(C)c2c1	2	14	1	-19	5	0
CCc1nc2c(OCc3cccc(Cl)c3)cccn2c1N(C)C(C)=O	11	21	-7	-17	0	-3
CC1CCCC(C)N1CC(O)COc1ccc(Cl)cc1 (stereo not drawn)	-4	-7	-2	16	1	-1
COCCn1c(SCc2ccc(C(=O)OC)o2)nc2ccccc2c1=O	-2	-2	-10	-7	2	-4
c1ccc(Nc2nnc(-c3cccnc3)s2)cc1	6	-10	-3	-2	1	0
Cc1ccccc1Nc1nc(N)nc(CSc2nc3ccccc3c(=O)n2C)n1	-13	29*	8	-2	18*	31
